These results are taken from article PMC7862700, “An all-to-all approach to the identification of sequence-specific readers for epigenetic DNA modifications on cytosine”.

Holding throughout (test): DAPPL (digital affinity profiling via proximity ligation, sequencing); 10 mM Tris-HCl pH 7.5, 50 mM NaCl, 1 mM DTT, 4% glycerol, room temperature, 30 min; GST-TFs on glutathione beads, 16-mer random dsDNA library, 0.1% formaldehyde crosslink after washing; high values mean tight binding
What all share (conditions): protein: recombinant; tags: N-terminal GST; dsDNA, one strand shown

Test [1] addresses T1, FLI1 (Homo sapiens, UniProt Q01543 1-452).
T1 sequence: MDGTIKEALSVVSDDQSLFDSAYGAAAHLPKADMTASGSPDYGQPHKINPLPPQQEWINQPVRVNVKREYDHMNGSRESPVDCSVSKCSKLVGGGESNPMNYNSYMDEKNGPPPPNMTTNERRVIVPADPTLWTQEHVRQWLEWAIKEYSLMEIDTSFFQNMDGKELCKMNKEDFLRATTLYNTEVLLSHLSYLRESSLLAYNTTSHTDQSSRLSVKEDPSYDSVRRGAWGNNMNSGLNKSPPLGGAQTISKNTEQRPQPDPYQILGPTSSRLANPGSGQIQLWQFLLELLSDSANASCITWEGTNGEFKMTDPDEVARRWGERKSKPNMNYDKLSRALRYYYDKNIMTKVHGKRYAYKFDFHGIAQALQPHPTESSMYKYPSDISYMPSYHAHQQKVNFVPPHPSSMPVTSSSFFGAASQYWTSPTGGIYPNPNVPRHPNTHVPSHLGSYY
A digest of the protocol: (§1)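 Sequencing on an Illumina NextSeq500 followed washing, crosslinking with 0.1% formaldehyde, proximity ligation (BsaI/T4 ligase, 1 h, 37 °C) and PCR amplification of pools that had been incubated for 30 min at room temperature with 200 nmole of a random double-stranded 16-mer DNA library in Tris/NaCl/DTT/glycerol buffer. Each pool held DNA-barcoded human transcription factors, expressed in yeast as GST fusions and captured on glutathione beads, plus a tag-only sample. Binding signal is a hexamer's read frequency for a factor divided by its frequency in the tag-only sample.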

The target in test [2] is T2, ELK1 (Homo sapiens, UniProt P19419 1-428).
T2 sequence: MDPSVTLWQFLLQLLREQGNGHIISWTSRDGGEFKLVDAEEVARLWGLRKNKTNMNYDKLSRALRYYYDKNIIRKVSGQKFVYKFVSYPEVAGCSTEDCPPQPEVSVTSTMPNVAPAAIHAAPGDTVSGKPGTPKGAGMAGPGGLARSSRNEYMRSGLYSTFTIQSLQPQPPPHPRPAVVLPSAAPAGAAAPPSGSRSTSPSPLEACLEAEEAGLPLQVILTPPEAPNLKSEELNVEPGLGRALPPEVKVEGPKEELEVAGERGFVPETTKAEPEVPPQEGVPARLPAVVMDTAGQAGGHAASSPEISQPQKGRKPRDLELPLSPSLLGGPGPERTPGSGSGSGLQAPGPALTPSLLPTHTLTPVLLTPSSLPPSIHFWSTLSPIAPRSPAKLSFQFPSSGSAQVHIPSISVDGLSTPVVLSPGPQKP
A digest of the protocol: as §1

The target in test [3] is T3, GABPA (Homo sapiens, UniProt Q06546 1-454).
T3 sequence: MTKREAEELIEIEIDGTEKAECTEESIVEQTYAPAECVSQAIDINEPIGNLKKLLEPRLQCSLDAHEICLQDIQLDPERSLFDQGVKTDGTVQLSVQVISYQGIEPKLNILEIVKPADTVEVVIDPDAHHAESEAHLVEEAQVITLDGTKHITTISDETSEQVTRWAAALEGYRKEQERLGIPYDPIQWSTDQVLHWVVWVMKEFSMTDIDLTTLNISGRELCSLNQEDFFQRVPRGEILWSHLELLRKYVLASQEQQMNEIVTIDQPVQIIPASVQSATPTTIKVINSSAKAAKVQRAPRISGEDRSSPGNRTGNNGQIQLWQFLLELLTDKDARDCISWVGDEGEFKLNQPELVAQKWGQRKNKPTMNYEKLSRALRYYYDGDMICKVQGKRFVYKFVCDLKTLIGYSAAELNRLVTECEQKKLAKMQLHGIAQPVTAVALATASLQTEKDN
In outline: as §1

Test [4] addresses T4, ERG (Homo sapiens, UniProt P11308 1-479).
T4 sequence: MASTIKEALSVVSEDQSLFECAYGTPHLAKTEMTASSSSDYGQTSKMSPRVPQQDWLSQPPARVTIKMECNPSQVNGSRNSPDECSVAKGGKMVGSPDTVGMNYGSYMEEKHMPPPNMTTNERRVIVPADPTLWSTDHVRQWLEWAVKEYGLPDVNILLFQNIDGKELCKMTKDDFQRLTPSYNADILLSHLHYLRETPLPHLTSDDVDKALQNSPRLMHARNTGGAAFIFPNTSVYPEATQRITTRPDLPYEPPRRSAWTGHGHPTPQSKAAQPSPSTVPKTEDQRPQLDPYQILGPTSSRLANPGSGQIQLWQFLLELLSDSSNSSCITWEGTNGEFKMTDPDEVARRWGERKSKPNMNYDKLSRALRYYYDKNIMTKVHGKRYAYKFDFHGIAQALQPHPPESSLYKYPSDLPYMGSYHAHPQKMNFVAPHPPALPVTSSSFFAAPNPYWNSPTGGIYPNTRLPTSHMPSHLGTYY
A digest of the protocol: as §1

Test [5] concerns the target ELF1 (Homo sapiens, UniProt P32519 1-619). A digest of the protocol: as §1
For test [6], the target named is T5, EHF (Homo sapiens, UniProt Q9NZC4 1-300).
T5 sequence: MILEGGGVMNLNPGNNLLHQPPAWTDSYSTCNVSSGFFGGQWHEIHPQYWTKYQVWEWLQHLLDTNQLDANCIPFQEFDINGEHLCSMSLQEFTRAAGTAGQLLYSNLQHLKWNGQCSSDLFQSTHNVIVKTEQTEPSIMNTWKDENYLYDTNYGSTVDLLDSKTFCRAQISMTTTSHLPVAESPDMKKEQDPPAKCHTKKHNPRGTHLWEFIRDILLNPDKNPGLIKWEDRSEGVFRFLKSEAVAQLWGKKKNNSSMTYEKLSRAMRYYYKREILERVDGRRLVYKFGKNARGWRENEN
In outline: as §1

In test [7] the target is SPI1 (Homo sapiens, UniProt P17947 1-270). A digest of the protocol:
as §1

The target of test [8] is SPIB (Homo sapiens, UniProt Q01892 1-262). A digest of the protocol: as §1
Chain of SPIB (Q01892 whole entry): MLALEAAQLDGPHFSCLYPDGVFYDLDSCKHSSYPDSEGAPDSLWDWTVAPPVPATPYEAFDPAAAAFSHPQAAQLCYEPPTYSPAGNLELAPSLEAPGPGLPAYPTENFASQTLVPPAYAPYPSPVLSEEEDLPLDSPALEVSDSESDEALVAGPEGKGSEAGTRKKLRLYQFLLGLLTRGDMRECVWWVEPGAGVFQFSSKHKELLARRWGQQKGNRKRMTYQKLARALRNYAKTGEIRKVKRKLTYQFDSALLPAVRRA
For test [9], the target named is T6, ELK3 (Homo sapiens, UniProt P41970 1-407).
T6 sequence: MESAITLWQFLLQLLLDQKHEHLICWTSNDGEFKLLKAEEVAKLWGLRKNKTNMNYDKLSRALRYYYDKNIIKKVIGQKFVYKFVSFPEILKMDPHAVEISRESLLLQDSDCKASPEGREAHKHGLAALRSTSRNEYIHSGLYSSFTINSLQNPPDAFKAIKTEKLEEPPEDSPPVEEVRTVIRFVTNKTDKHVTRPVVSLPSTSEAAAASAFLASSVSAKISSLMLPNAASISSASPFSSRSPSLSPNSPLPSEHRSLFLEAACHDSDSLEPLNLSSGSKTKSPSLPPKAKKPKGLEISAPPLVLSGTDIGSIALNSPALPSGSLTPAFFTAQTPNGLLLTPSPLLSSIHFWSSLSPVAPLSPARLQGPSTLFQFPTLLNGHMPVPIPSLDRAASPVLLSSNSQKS
A digest of the protocol: as §1

For test [10], the target named is T7, FEV (Homo sapiens, UniProt Q99581 1-238).
T7 sequence: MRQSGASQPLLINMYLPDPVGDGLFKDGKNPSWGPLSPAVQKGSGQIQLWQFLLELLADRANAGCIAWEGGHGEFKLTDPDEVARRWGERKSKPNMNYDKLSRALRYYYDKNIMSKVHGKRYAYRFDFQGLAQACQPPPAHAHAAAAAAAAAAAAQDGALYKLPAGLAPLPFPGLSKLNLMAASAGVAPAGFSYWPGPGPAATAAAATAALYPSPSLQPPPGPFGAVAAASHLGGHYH
A digest of the protocol:
as §1

The target in test [11] is ETV5 (Homo sapiens, UniProt P41161 1-510). A digest of the protocol:
as §1

The target of test [12] is T8, SPIC (Homo sapiens, UniProt Q8N5J4 1-248).
T8 sequence: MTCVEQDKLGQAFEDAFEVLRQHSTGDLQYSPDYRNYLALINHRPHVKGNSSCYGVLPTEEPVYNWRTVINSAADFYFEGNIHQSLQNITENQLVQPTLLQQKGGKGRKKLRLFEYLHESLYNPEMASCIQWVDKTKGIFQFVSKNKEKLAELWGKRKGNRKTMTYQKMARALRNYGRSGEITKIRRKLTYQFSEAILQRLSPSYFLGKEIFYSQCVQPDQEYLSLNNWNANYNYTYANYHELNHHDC
A digest of the protocol:
as §1

The target in test [13] is ELF4 (Homo sapiens, UniProt Q99607 1-663). In outline: as §1
Chain of ELF4 (Q99607 whole entry): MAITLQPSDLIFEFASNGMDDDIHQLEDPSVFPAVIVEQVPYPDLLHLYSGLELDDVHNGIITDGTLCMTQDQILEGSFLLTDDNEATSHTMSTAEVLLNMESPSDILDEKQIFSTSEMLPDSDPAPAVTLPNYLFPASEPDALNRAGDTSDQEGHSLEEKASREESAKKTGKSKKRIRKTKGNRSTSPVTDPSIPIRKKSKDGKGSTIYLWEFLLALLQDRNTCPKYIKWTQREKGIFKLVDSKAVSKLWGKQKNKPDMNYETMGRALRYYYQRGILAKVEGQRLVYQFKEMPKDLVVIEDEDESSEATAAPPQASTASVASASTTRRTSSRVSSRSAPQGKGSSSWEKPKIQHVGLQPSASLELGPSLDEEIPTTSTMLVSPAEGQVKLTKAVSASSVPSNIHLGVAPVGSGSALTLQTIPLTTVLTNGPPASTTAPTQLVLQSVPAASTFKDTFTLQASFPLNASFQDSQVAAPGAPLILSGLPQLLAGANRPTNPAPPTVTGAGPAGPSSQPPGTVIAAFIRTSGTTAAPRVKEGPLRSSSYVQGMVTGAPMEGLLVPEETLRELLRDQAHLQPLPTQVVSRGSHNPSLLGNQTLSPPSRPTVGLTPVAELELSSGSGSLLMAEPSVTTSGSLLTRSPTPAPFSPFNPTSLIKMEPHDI
Test [14] deals with T9, ELK4 (Homo sapiens, UniProt P28324-2 1-405).
T9 sequence: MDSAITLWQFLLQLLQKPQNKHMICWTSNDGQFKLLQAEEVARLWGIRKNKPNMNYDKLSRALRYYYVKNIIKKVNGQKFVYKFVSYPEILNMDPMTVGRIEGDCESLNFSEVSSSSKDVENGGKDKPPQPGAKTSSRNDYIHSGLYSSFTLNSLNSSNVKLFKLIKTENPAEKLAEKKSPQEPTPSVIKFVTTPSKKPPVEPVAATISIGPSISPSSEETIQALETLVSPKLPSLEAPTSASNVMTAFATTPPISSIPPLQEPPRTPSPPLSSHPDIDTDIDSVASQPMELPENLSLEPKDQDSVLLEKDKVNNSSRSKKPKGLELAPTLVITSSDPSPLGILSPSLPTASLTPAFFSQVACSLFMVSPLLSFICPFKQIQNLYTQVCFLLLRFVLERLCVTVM
In outline: as §1

The target in test [15] is T10, ETV2 (Homo sapiens, UniProt O00321 1-342).
T10 sequence: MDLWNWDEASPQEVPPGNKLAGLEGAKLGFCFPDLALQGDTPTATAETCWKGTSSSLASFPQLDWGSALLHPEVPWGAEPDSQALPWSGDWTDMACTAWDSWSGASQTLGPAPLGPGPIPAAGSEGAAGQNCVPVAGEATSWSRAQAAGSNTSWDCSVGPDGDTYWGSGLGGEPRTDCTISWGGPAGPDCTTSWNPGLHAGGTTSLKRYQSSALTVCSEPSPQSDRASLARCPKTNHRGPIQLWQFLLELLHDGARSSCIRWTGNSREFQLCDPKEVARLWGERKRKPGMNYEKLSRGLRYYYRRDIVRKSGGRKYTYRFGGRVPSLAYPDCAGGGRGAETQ
In outline: as §1

In test [16] the target is T11, ELF3 (Homo sapiens, UniProt P78545 1-371).
T11 sequence: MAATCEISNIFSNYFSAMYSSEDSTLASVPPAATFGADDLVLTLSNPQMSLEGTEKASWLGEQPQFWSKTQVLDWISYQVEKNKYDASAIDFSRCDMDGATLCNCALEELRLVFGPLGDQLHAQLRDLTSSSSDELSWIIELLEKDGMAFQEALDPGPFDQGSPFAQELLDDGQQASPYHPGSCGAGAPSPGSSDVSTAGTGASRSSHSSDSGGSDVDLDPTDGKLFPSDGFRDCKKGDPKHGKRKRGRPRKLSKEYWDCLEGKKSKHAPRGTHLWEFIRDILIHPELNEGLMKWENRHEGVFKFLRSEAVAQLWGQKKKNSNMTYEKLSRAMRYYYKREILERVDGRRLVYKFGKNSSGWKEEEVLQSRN
A digest of the protocol: as §1

Chain of ETV5 (P41161 whole entry): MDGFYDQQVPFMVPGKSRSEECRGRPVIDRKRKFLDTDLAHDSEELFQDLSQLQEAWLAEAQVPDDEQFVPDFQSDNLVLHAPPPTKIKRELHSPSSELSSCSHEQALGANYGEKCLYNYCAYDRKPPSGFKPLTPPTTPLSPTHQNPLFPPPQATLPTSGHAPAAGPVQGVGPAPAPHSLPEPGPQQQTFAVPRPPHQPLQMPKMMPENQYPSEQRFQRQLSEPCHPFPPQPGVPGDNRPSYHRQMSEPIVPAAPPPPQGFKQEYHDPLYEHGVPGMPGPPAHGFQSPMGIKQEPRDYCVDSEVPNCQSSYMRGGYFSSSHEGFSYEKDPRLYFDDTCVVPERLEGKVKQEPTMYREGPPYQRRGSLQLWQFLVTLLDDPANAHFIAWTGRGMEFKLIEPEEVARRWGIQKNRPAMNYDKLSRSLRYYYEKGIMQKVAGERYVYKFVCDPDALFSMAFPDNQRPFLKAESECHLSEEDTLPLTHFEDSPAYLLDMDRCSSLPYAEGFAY
Chain of ELF1 (P32519 whole entry): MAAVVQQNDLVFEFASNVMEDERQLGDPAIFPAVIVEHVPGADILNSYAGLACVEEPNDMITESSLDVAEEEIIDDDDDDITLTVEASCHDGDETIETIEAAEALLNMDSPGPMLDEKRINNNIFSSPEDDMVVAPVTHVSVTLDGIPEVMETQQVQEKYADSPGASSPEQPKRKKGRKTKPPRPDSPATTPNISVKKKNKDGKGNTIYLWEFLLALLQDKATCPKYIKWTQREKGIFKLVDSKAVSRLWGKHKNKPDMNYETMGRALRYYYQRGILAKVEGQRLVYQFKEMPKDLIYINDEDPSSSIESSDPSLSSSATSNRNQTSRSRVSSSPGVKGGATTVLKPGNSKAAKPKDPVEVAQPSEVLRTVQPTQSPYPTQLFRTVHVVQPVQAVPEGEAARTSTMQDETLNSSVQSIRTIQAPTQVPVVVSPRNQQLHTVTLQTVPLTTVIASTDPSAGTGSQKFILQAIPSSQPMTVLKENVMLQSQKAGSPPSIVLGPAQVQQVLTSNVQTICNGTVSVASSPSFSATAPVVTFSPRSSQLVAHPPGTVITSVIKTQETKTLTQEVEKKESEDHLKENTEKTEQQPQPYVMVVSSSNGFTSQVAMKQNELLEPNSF

For GCGTTT, the binding signal in test [1] is 1.1 fold enrichment (6-mer frequency, TF over GST control); in test [2] it was 1.04 fold enrichment (6-mer frequency, TF over GST control); in test [3] it was 1.11 fold enrichment (6-mer frequency, TF over GST control); in test [4] it was 1.14 fold enrichment (6-mer frequency, TF over GST control); in test [5] it was 1.08 fold enrichment (6-mer frequency, TF over GST control); in [6], 1.14 fold enrichment (6-mer frequency, TF over GST control). Besides, the binding signal in test [7] was 1.05 fold enrichment (6-mer frequency, TF over GST control); in test [8], 1.13 fold enrichment (6-mer frequency, TF over GST control); in test [9], 1.2 fold enrichment (6-mer frequency, TF over GST control); in test [10] it was 1.18 fold enrichment (6-mer frequency, TF over GST control); in [11], 1.09 fold enrichment (6-mer frequency, TF over GST control); in test [12] it was 1.15 fold enrichment (6-mer frequency, TF over GST control). The binding signal is 1.13 fold enrichment (6-mer frequency, TF over GST control) in test [13]; 1.16 fold enrichment (6-mer frequency, TF over GST control) in [14]; 1.11 fold enrichment (6-mer frequency, TF over GST control) in test [15]; 1.15 fold enrichment (6-mer frequency, TF over GST control) in [16].
